Source: PMC6212790, “How bacterial xenogeneic silencer rok distinguishes foreign from self DNA in its resident genome”
The full ranking holds about 33,000 sequences; the median of “e-score” is about -0.037, and the highest 2% start at about 0.34. The sample holds the highest values, similar sequences and a random draw of the others, so the mix is not that of the screen.

molecular target: T1, GST-Rok (full length) (Bacillus subtilis subsp. subtilis str. …, UniProt O34857 1-191); test: protein binding microarray; Rok is a gene silencer of Bacillus subtilis; high values mean tight binding; details: protein: recombinant; tags: GST (pTH5325, pDEST15-Magic modified); dsDNA, one strand shown
T1 sequence: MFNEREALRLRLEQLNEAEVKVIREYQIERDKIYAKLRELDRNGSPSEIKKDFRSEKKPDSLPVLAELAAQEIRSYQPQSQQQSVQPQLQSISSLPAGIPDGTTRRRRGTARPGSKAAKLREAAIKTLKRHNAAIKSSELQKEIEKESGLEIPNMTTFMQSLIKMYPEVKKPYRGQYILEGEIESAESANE
Procedure, shortened: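 Each has a 25-mer constant primer and a 35-mer variable part from a de Bruijn sequence of order 10, covering every non-palindromic 8-mer at least 32 times (palindromic 16). Preference for each 8-mer is given as a rank-based, unitless enrichment score (E-score). Its range runs from 0.5 (most favored) to −0.5 (most disfavored).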

Row | Sequence | binding signal [E-score]
1 | CTACTAGA | 0.32
2 | CAACTACA | 0.18
3 | TAGTAACA | 0.366
4 | GCGGTATA | 0.347
5 | TATAGTAA | 0.389
6 | ATTATACG | 0.381
7 | AATTTTAT | 0.273
8 | CATTACCG | 0.00887
9 | AATATAGC | 0.32
10 | AAATTCGT | 0.226
11 | CGTACAAA | 0.194
12 | AAGTTACA | 0.18
13 | GTACCATA | 0.339
14 | ATCGTTTC | 0.14
15 | CAGTACTG | 0.0294
16 | ATAGTTGG | 0.0271
17 | TAAATAAA | 0.231
18 | ACATAACG | 0.157
19 | CTAAATAA | 0.251
20 | AGGTATAA | 0.322
21 | AGCCCTAA | -0.164
22 | ATAGTATG | 0.359
23 | ATAATGTC | 0.175
24 | CATCTTAG | 0.118
25 | AGTAGATA | 0.442

Row | Sequence | binding signal [E-score]
26 | AATACATG | 0.108
27 | ATATTCAT | 0.319
28 | CCTACTAA | -0.00507
29 | GACCAGTA | 0.0441
30 | CCTGCGAA | -0.196
31 | ATTGAAGA | 0.204
32 | AAAACGAC | -0.0861
33 | CCGTTTTA | 0.0815
34 | GTTCTCAA | 0.0738
35 | ACTACAAT | 0.344
36 | GGTAGCGA | 0.0576
37 | GTTATAGA | 0.11
38 | TAAAACAA | 0.203
39 | AAACAGGG | -0.0541
40 | AAGATTCC | -0.109
41 | GATTTTAC | 0.18
42 | ACTACCAA | 0.305
43 | GAACTGAA | -0.118
44 | CAAATCTG | -0.00951
45 | AGAATCTG | -0.0414
46 | ATTTTTGA | 0.0221
47 | AGTTAGGG | -0.0305
48 | TATAAATA | 0.397
49 | GATATGTA | 0.296
50 | CTACAACC | 0.119

Row | Sequence | binding signal [E-score]
51 | CCGATTTC | -0.187
52 | ATCTATAG | 0.313
53 | CGCCAGTA | -0.111
54 | GTAGTAGA | 0.33
55 | AGATATAG | 0.151
56 | AAACTACT | 0.484
57 | CTCCGAAA | -0.0499
58 | AAGTCTGG | -0.0136
59 | AGGTAATC | -0.0361
60 | CTTGCGGC | -0.19
61 | GTACAACA | 0.0355
62 | CATGTAGG | 0.116
63 | AGCGCAAA | 0.0549
64 | ACTATACG | 0.0122
65 | GCGGATCA | -0.193
66 | CATTAGTA | 0.227
67 | TAACTACA | 0.441
68 | GGTTGGTA | 0.109
69 | ATTTACAA | 0.368
70 | TCTATTCA | 0.0926
71 | AACTAAAG | -0.0498
72 | AATCTACG | 0.311
73 | ACATCTCG | -0.0379
74 | AATATTGG | 0.103
75 | ATATTAAT | 0.345

Row | Sequence | binding signal [E-score]
76 | AACTTCAT | 0.0811
77 | GGGTTGCA | -0.161
78 | ATAACTAT | 0.407
79 | GATAGCAA | 0.189
80 | CGATAGAA | 0.344
81 | AACCACGT | -0.0233
82 | GCCGTTAA | -0.0418
83 | CACTACCG | 0.0654
84 | CCAGATAG | 0.188
85 | TCTAACAA | 0.0589
86 | AACCCAGG | -0.0972
87 | CTCGAAAG | -0.0828
88 | AGTGAAGA | -0.00169
89 | GAATAGAA | 0.101
90 | CATACCTA | 0.334
91 | GACTTATA | 0.257
92 | TACATATA | 0.347
93 | CGTGGTAG | 0.295
94 | ATAACTAC | 0.316
95 | ATTGTACA | 0.369
96 | GGCTGTAC | -0.102
97 | ATATTAAG | 0.275
98 | GGCTAAGA | 0.000408
99 | ACTATTAA | 0.289
100 | CCTAGTAA | 0.256

Row | Sequence | binding signal [E-score]
101 | ATAATATC | 0.274
102 | CGATTATA | 0.215
103 | AAACTAAC | 0.233
104 | CGTCCTAA | -0.0629
105 | ATGAGATC | 0.0598
106 | ATTTCTAG | 0.333
107 | AACATACG | 0.205
108 | ACTCGGTC | -0.0736
109 | CGATAGTC | -0.0533
110 | TGCTGCAA | -0.149
111 | AACATACT | 0.136
112 | ATTATATG | 0.269
113 | ATTAACTA | 0.398
114 | TATACAAA | 0.402
115 | ACTCGGTA | 0.363
116 | CATATGGA | -0.0847
117 | ACGAGTCC | -0.192
118 | AGACGCTG | -0.151
119 | ATATAGTC | 0.25
120 | AGAAGGAC | -0.175
121 | AGTGGGCA | -0.0765
122 | CTAGTTTA | 0.383
123 | TCGTTCAA | 0.0056
124 | ATATAGAG | 0.208
125 | GGAAGCTA | 0.285

Row | Sequence | binding signal [E-score]
126 | GGCTATCA | -0.0678
127 | TACCGCCA | 0.0353
128 | CAATAACG | 0.0291
129 | TATTGCAA | 0.253
130 | ATTGGTAC | 0.289
131 | ATACAATC | 0.192
132 | AATAGCTA | 0.358
133 | AATATATT | 0.41
134 | ACTGTAGA | 0.373
135 | TACTATCA | 0.35
136 | ACTATAGG | 0.0843
137 | AGCTCCAG | -0.0852
138 | ACGGTATA | 0.252
139 | CACTTATA | 0.329
140 | ACATTAAA | 0.108
141 | AATATTCG | 0.255
142 | ACAAATTG | -0.0361
143 | GCTGTAAA | 0.151
144 | CAAATTTA | 0.168
145 | AGAGTAAT | 0.197
146 | CGTAGGCC | -0.17
147 | ATAATTTA | 0.397
148 | AACGGCTG | 0.0377
149 | ACCGATCC | -0.198
150 | ATGAGATA | 0.346

Row | Sequence | binding signal [E-score]
151 | ACAGTACG | 0.142
152 | ACAGAAGG | -0.105
153 | TATAGTCA | 0.159
154 | AGCAAGCG | -0.0451
155 | AAGAATAA | 0.183
156 | GCTACCAC | 0.188
157 | ATAATTTC | 0.351
158 | ATTTATTC | 0.219
159 | AGGCCGTA | -0.152
160 | AATAGATA | 0.262
161 | GCAAACCA | -0.161
162 | AATCTAGG | 0.231
163 | AATTAGTG | 0.322
164 | AGTATATA | 0.451
165 | ACCATGTA | 0.385
166 | TAGCCCAA | -0.0264
167 | TAGTTATA | 0.382
168 | AAGGATCA | -0.129
169 | GTACGGTA | 0.232
170 | AGCGTCTA | 0.0457
171 | ACGTTCTC | 0.0202
172 | GATACATA | 0.388
173 | AACTAAAT | 0.362
174 | CATGGTCA | -0.1
